Hit rate of the full screen: of about 330,000 compounds, about 7,700 (2.3%) were called active. Roughly 26% stayed inconclusive and do not appear here. The call rests on the fitted dose curve; in most records, active means well fitted inhibition curve with a large enough effect; inconclusive means small, poorly fitted or top-dose-only effect, or effect the other way; inactive means flat fitted curve, though single readings scatter. The entries come from a sample that favours actives as a whole. Entries that show only a call come without a potency.

Drawing on PubChem BioAssay AID504467 (National Center for Advancing Translational Sciences (NCATS), 2011), this text covers Potency for 48 compounds.
Potency means the concentration at half of the fitted maximal effect.

The experiment is described as follows: qHTS screen for small molecules that inhibit ELG1-dependent DNA repair in human embryonic kidney (HEK293T) cells expressing luciferase-tagged ELG1. Further: nearly all actives have a fitted effect of over 55% in size. To be noted: HEK293T ELG1-luciferase reporter, luminescence, 16 h, DNA damage induced by 5-fluorouridine; series mostly up to 46.1 µM. From the text:
NIH Molecular Libraries Probe Production Network [MLPCN] NIH Chemical Genomics Center [NCGC] MLPCN Grant: 1 R03 MH092164-01 Assay Provider: Kyungjae Myung, NHGRI, NIH Keywords: MLPCN, qHTS, NCGC, genotoxicity, cancer Assay Overview: Cancer cells divide rapidly compared to normal cells in the body. During cell division, cancer cells need to duplicate their genome by DNA replication. The failure of genome duplication leads to cancer cells' death. Therefore, inhibitors of DNA replication could specifically kill cancer cells. Based on this concept, many chemotherapeutic agents were developed and have been used to treat cancer patients. However, there are a limited number of agents available in the clinical setting, and some of those that do exist have low efficacy and severe side effects. Therefore, if we can find the compounds that effectively block DNA replication either by directly damaging DNA or by inhibiting other cellular mechanisms, the options for cancer treatment will be broadened. With this in mind, we developed a quantitative high-throughput ELG1-luciferase reporter gene assay. Small molecules that specifically block ELG1 function in response to DNA damage can be identified by monitoring the suppression of luciferase activity. Since ELG1 defines a pathway for repairing DNA damage, agents blocking ELG1 function can be used to sensitize cancer cells to chemotherapeutic agents whose mechanism of action involves the induction of DNA damage.
Assay Protocol Summary: For genotoxicity screening, 2,000 cells in 4 uL/well were dispensed into white, solid-bottom 1536-well plates using a solenoid-based dispenser. Following transfer of 1 uL 5-Fluorouridine and 23 nL compound or DMSO vehicle by a pin tool, the plates were incubated 16 hr at 37 °C and 5% CO2. 5 ul ONE-Glo (Promega) was then added to each plate and following a 30 min incubation at room temperature, luciferase activity was quantified on a ViewLux CCD-based plate reader.
As for `COC(=O)c1cc2nc(-c3ccccc3)cc(C(F)(F)F)n2n1`, the Potency result is “inactive”.

Regarding `COc1ccc(OCCC(=O)c2ccc(OC)cc2)cc1`, the Potency entry was “inactive”.

For `CCc1ccc(N(CC)c2ncnc3nc[nH]c23)cc1`, the Potency is 4.11 µM (active).

Take `COc1ccc(/C=C2\CCCC3C2=NN(C(=O)c2scnc2C)C3c2ccc(OC)cc2)cc1` (stereo not drawn): the Potency is 18.4 µM (active).

For `COc1ccc(S(=O)(=O)N2CCCCC2)cc1Br`, the Potency entry was “inactive”.

As to `COc1ccc(-c2nn(-c3ccccc3)cc2C(=O)Nc2nccs2)cc1OC`, the Potency is 3.26 µM (active).

Take `Cc1cc(N2CCCC2)ccc1NC(=O)COc1ccc(Cl)cc1`: the Potency entry is “inactive”.

For `CCC(CO)Oc1cc(NC(=O)c2cccc3ccccc23)c2ncn(C(C)C)c2c1` (stereo not drawn), the Potency was 14.6 µM (active).

`COc1cccc(CNC(=O)C2CCCN(c3ncnc4c3nc3n4CCCCC3)C2)c1` (stereo not drawn): the Potency was 18.3 µM (active).

With `CC(=O)NCCC(=O)Nc1cc(S(=O)(=O)N2CCCCC2)ccc1Oc1cccc(C)c1`, the Potency entry is “inactive”.

`O=C(/C=C/c1cn(-c2ccccc2)nc1-c1ccc2c(c1)OCCO2)NCCCN1CCOCC1`: the Potency entry is “inactive”.

Regarding `COc1ccc(C(=O)NCc2ccc(Cl)cc2)cc1S(=O)(=O)N1CCCC1`, the Potency result was “inactive”.

For `O=C(NCC1(N2CCCCC2)CCCCC1)c1ccc(NS(=O)(=O)c2ccc(F)cc2)cc1`, the Potency entry was “inactive”.

Take `CCCc1ccc(-c2c(C)sc(NC(=O)c3ccnn3C)c2C#N)cc1`: the Potency is 18.4 µM (active).

For `Cc1cccc(N2CCN(C(C)C(=O)N3CCc4ccccc43)CC2)c1C` (stereo not drawn), the Potency entry is “inactive”.

As to `CN1CCN(S(=O)(=O)c2ccc(Nc3ccc(F)cc3)nc2)CC1`, the Potency entry is “inactive”.

As for `CN(CC(=O)Nc1ccc(OC(F)(F)F)cc1)C(=O)C1CCC1`, the Potency entry is “inactive”.

With `CCCOC(=O)c1[nH]c2c(c1C)C(=O)CC(c1cc(OC)c(OC)c(OC)c1)C2` (stereo not drawn), the Potency is 5.17 µM (active).

For the compound `CCN(CC(=O)Nc1ccc(OC)cc1)C(=O)c1ccc(Cl)c(S(=O)(=O)N2CCCC2)c1`, the Potency result is “inactive”.

As for `Cc1ccc(Nc2nc(N)nc(CN3CCN(Cc4ccccc4)CC3)n2)cc1Cl`, the Potency entry is “inactive”.

Take `COc1ccccc1C(CNC(=O)c1cccc(S(=O)(=O)Nc2ccc(F)cc2)c1)N(C)C` (stereo not drawn): the Potency result is “inactive”.

As to `COc1ccc2c(CN3CCN(S(=O)(=O)c4cccs4)CC3)cc(=O)oc2c1`, the Potency is 23.1 µM (active).

Consider `O=C1CCN(Cc2ccccc2)CCN1[C@H](CSc1ccccc1)c1ccccc1`, for which the Potency result was “inactive”.

With `CCOc1ccc(NC(=O)C2CCN(C(=O)N3CCOc4ccccc43)CC2)cc1`, the Potency entry is “inactive”.

`O=C(Cn1ncc2c3ccccc3n(Cc3ccccc3)c2c1=O)NCCCN1CCOCC1`: the Potency entry is “inactive”.

With `CN=C(Nc1cccc(S(=O)(=O)N2CCOCC2)c1)c1ccccc1`, the Potency result is “inactive”.

As to `COc1ccc(NC(=O)C(C)N2c3cccc4cccc(c34)S2(=O)=O)c(OC)c1` (stereo not drawn), the Potency result is “inactive”.

`Oc1ccc2ccccc2c1N=Nc1nccs1`: the Potency is 3.66 µM (active).

With `Cc1c(C(=O)Nc2ccccc2Cl)oc2ccc(S(=O)(=O)N3CCC4(CC3)OCCO4)cc12`, the Potency was 3.66 µM (active).

For `CCCC(=O)Nc1nnc(-c2ccccc2)o1`, the Potency result is “inactive”.

As to `CN(C)C(CNC(=O)Cc1ccc([N+](=O)[O-])cc1)c1ccccc1` (stereo not drawn), the Potency result was “inactive”.

For the compound `CCN(CC(=O)Nc1ccc(C)c(S(=O)(=O)N(C)C)c1)Cc1ccccc1`, the Potency entry is “inactive”.

`CCOc1ccc(CCNC(=O)CN2C(=O)NC3(CCc4ccccc43)C2=O)cc1OCC` (stereo not drawn): the Potency result is “inactive”.

Turning to `COc1ccc(-c2nn(-c3ccccc3)cc2C(=O)Nc2nc(CC(C)=O)ns2)cc1`, the Potency result is “inactive”.

In the case of `O=C1C=CN2CCCC2CC1` (stereo not drawn), the Potency entry was “inactive”.

Consider `Cc1ccc(Nc2nc(-c3sc(NC(=O)c4ccccc4)nc3C)cs2)cc1`, for which the Potency result is “inactive”.

Turning to `COc1ccc(S(=O)(=O)N2CCOC23CCN(S(=O)(=O)c2ccc([N+](=O)[O-])cc2)CC3)cc1`, the Potency result is “inactive”.

As to `O=C(NCC1CCCO1)c1cc(-c2ccccc2)nc2ccccc12` (stereo not drawn), the Potency entry is “inactive”.

Turning to `COC(=O)C1CCN(C(=O)NC2CC(=O)N(c3ccc4c(c3)OCCO4)C2)CC1` (stereo not drawn), the Potency entry is “inactive”.

For the compound `O=C(Nc1ccc(Cl)cc1)OCc1cc(-c2ccccc2)on1`, the Potency result was “inactive”.

Consider `Cc1cc(NC(=O)C(C)SCC(=O)Nc2ccccc2N2CCCCC2)no1` (stereo not drawn), for which the Potency entry was “inactive”.

Regarding `Nn1c(SCC(=O)NC2CCCc3ccccc32)nnc1C1CC1` (stereo not drawn), the Potency result is “inactive”.

Take `Cc1ccc(C(=O)C[n+]2cc(-c3ccccc3)n3c2CCCCC3)cc1`: the Potency result was “inactive”.

Turning to `O=C(Nc1ccccc1-c1ccccc1)c1cccs1`, the Potency entry was “inactive”.

Consider `COc1ccc(OC)c(S(=O)(=O)Nc2c(C)nn(C)c2C)c1`, for which the Potency result is “inactive”.

In the case of `CN(C)CCNC(=O)Cc1ccc([N+](=O)[O-])cc1`, the Potency entry was “inactive”.

For `CC(C)CNC(=O)C1CCCN(S(=O)(=O)c2ccc(-n3cnnn3)cc2)C1` (stereo not drawn), the Potency entry is “inactive”.

Take `COc1ccccc1C(=O)Nc1ccc(OCc2nnc3c4ccccc4c(C)nn23)cc1`: the Potency is 20.6 µM (active).
